Shown are actives, neighbours in structure and some others; about 2.9% of the full set was active somewhere.
DAGLB inhibitor = diacylglycerol lipase beta (human) inhibition; Q8NCG7; AID 504411; HEK293T DAGLB membrane lysate, EnzChek fluorogenic substrate; 340,000 compounds, 0.059% hits; inhibition, % at 5.17 µM; in the data active = inhibition above about 34%
H9c2 protect = protects H9c2 cardiomyocytes from peroxide injury. AID 588492. H2O2 injury protection, ATPLite, 2 h. 360,000 compounds, 0.63% hits. protection from H2O2 cell death, % at 20 µM;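 active = compounds giving at least 50% protection of heart cells from peroxide-induced death in the single-dose screen, raw or plate-pattern-corrected value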
HGIII-sPLA2 inh = Inhibits HGIII-sPLA2 liposome hydrolysis, primary screen; QFRET BODIPY PC-A2 liposome hydrolysis, fluorescence; inhibition, % at 12.2 µM; 370,000 compounds, 0.56% hits; AID 743126;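 active = inhibition above mean plus 3 SD of compounds lying within the high and low control bounds, cut at about 19% in these data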
Target sequence (Q9NZ20 whole entry, looked up): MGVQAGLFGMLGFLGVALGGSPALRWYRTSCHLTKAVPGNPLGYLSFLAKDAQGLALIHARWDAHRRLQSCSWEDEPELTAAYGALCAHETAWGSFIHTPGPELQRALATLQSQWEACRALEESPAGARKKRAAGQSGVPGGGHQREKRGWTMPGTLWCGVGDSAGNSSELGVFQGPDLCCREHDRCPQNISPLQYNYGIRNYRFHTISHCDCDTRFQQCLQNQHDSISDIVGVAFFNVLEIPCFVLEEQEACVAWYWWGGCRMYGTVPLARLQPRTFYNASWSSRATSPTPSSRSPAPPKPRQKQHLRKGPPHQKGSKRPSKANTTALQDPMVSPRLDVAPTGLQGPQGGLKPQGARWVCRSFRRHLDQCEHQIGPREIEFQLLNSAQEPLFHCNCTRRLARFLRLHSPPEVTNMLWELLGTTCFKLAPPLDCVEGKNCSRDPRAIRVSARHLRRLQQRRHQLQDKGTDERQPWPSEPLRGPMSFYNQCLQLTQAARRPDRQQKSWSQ
Rtt109 Vps75 = C. albicans Rtt109 histone acetyltransferase inhibition. Q5AAJ8. purified Rtt109/Vps75, ThioGlo CoA-SH fluorescence, 4 h. inhibition, % at 34.9 µM. 330,000 compounds, 0.16% hits;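 active = inhibition of at least 50% in every replicate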
Myeloid diff 2 = myeloid differentiation induction; calls only at 10 µM; AID 624256; ER-HoxA9 myeloid progenitors, lysozyme-GFP differentiation, flow cytometry; 360,000 compounds, 1% hits;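 active = normalized GFP-positive differentiation at or above the plate's own cutoff, the solvent-only control mean plus 3 SD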;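 note: cells exposed to compound for four days before flow analysis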
ABHD5-PLIN5 inh = blocks binding of human ABHD5 to perilipin-5 | 360,000 compounds, 0.78% hits | Q00G26+Q8WTS1 | Split G. princeps luciferase complementation, luminescence, 4 h | inhibition, % at 4 µM;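 active = inhibition above the mean inhibition across every tested compound plus 3 SD, cut at about 22% in these data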
ABHD5-PLIN5 conf = confirmation of human ABHD5-PLIN5 interaction inhibitors; shares compounds with ABHD5-PLIN5 inh; biochemical ABHD5-PLIN5 interaction, luminescence; inhibition, % at 4 µM; 2,200 compounds, 67% hits; AID 651612; in the data active = inhibition above about 23%
HNF4 split-luc = HNF4 split-luciferase signal hit, counter-screen; HNF4 dimerization, luminescence, biochemical; AID 651674; 2,200 compounds, 77% hits; inhibition, % at 4 µM; shares compounds with ABHD5-PLIN5 inh;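 active = mean inhibition across replicate wells exceeding the computed hit threshold, cut at about 13% in these data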;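 note: light from luciferase halves that rejoin when HNF4 fusion proteins dimerize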
Each line names hits and unclear results; the compound was inactive in the other large screens (follow-up assays come after a bar, where shown).

C[C@H](CO)N1C[C@H](C)[C@@H](CN(C)Cc2ccc(Cl)c(Cl)c2)Oc2c(NC(=O)Cc3ccccc3)cccc2C1=O	Myeloid diff 2 active, ABHD5-PLIN5 inh 26.3 | ABHD5-PLIN5 conf inactive | HNF4 split-luc inactive
Cc1ccc(Cl)cc1NC(=O)C1CCCCC1C(=O)O (centres undefined)	none
O=C(c1ccc2ccccc2n1)N1CCN(S(=O)(=O)c2ccc(Cl)cc2)CC1	none
C#CCN(C[C@@H]1[C@@H](OC(=O)NCc2ccco2)[C@@H](OC(=O)NCc2ccco2)Cn2c(=O)ccc(=O)n21)S(=O)(=O)c1ccc(C)cc1	ABHD5-PLIN5 inh 27.0 (no result: Rtt109 Vps75) | ABHD5-PLIN5 conf 41.3 | HNF4 split-luc 25.6
CCCn1c(=NC(=O)c2ccco2)c(C(=O)OCC)cc2c(=O)n3ccccc3nc21	ABHD5-PLIN5 inh 40.9 | ABHD5-PLIN5 conf inactive | HNF4 split-luc 26.6
CCC(=O)OCOc1ccc(/C=C2/CCC(CN(C)C)C2=O)cc1 (centres undefined)	ABHD5-PLIN5 inh 50.9 | ABHD5-PLIN5 conf 95.4 | HNF4 split-luc 108.8
